Rows were chosen to be rich in hits. Some 1.3% of all compounds tested hit in one or more screens of this group.
Giardia kill – Small Molecules that selectively kill Giardia lamblia: qHTS. Giardia lamblia trophozoite viability. activity change, % at 7.66 µM, hits read low. actives 0.15% (n = 340,000). AID 540267, 2011; in the data active = activity change below about -80%; inconclusive = between about -30% and that limit;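 note: parasites exposed to compound for two days anaerobically before the ATP read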
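Luminescent ATP signal served as the viability read-out, measured 15-30 min after adding ATP detection reagent to trophozoites that had been incubated with compounds for 48 hrs at 37 deg C anaerobically at 100 cells/well.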
TrxR1 substrate – qHTS Assay for Substrates of Mammalian Selenoprotein Thioredoxin Reductase 1 (TrxR1): qHTS | Potency, µM (highest dose often 114 µM) | Thioredoxin reductase 1, cytoplasmic (Rattus norvegicus), O89049 | purified TrxR1 substrate turnover, NADPH consumption readout | AID 588456, 2011 | actives 0.01% (n = 390,000); note: nearly all actives have a fitted effect of over 50% in size
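Rat TrxR1, dispensed at 90 nM, was prereduced with 400 uM NADPH (final) for 5 min at ~22 deg C, then incubated with compound 15 min before 400 uM selenite. A first-read NADPH fluorescence drop versus no-compound background flagged substrates.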
KAT2A inh – qHTS Assay for Inhibitors of GCN5L2; Histone acetyltransferase KAT2A (Homo sapiens), Q92830; GCN5L2 HAT assay, ThioGlo1 CoA-SH fluorescence; AID 504327, 2011; Potency, µM (titrated, usually from 58.9 µM), most hits filed as inhibitors; actives 0.21% (n = 390,000)
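Preincubate 20nM GCN5L2 with compound 15 min, RT → add 50uM ThioGlo1 + 75uM H3(1-25) + 70uM acetyl-CoA → read fluorescence 0 and 20 min. Primary qHTS; fluorescent artifacts likely.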
Pin1 inh – qHTS Assay to Find Inhibitors of Pin1 | Pin1 FP peptide displacement, HiFluor488, 10 min | Potency, µM (series often up to 115 µM), hits mostly inhibitors | actives 0.009% (n = 390,000); active = well fitted inhibition curve with a large enough effect in the polarisation, with a control signal flat, not every such curve was filed as active; inconclusive = small, poorly fitted or top-dose-only effect, or effect the other way, or a change in a side signal; inactive = no such curve, though single readings can be large or run the other way; the % refers to the polarisation
Target sequence (Q13526 whole entry, looked up): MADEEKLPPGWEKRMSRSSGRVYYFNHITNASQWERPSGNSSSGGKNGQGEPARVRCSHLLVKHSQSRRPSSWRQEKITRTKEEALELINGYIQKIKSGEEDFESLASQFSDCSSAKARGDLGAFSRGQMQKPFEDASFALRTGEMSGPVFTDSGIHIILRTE
GALK inhibitor – qHTS Assay for Inhibitors of Human Galactokinase (GALK); P51570; Potency, µM (top dose mostly 57.5 µM), usual class: inhibitors; Purified GALK, Kinase-Glo residual ATP luminescence; AID 1868, 2009; actives 0.007% (n = 270,000)
Target sequence (P51570 whole entry, looked up): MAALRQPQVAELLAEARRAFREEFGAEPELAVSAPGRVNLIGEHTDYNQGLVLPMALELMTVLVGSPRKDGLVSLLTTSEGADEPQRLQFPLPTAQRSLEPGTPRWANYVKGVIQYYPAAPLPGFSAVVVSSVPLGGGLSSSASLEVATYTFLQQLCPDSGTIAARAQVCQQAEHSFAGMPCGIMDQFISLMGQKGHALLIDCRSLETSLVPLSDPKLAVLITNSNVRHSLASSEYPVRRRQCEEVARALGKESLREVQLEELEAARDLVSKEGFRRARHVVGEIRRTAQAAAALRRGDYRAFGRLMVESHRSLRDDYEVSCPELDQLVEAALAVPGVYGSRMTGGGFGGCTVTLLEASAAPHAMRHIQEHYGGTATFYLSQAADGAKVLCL
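5 nM enzyme, 35 uM ATP, 100 uM galactose, 20 mM HEPES pH8.0, 5 mM MgCl2; 1 h RT; residual ATP by Kinase-Glo Plus luminescence, qHTS format.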
TrxR1 inh – qHTS Assay for Inhibitors of Mammalian Selenoprotein Thioredoxin Reductase 1 (TrxR1): qHTS | Potency, µM (doses to about 114 µM), hits mostly inhibitors | actives 1% (n = 390,000) | Thioredoxin reductase 1, cytoplasmic (Rattus norvegicus), O89049 | recombinant rTrxR1, NADPH fluorescence consumption, selenite substrate; note: nearly all actives have a fitted effect of over 65% in size
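Rat TrxR1 (90 nM in the dispensed reagent) was pre-reduced with 400 uM NADPH for 5 min at room temperature, then incubated with compound for 15 min. After 400 uM selenite was added, NADPH fluorescence (Ex 340/Em 450 nm) was followed for 8 min.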
Large screens that a line does not name were inactive. Unless noted, calls come from the whole dose curve; as a rule, active = well fitted curve in the direction sought with a large enough effect; inconclusive = small, poorly fitted or top-dose-only effect, or another doubt; inactive = no such curve, though single readings can be large; an effect the other way counts as inactive or inconclusive.

CCN1CCN(C(c2cccc(OC)c2)c2c(O)cc(C)n(Cc3ccco3)c2=O)CC1 (stereo not given)	TrxR1 inh 11.2µM (no result: Giardia kill, GALK inhibitor)
CCc1cc(SC#N)cc(CC)c1NC(=O)CCl	TrxR1 inh 25µM (no result: GALK inhibitor)
COc1ccc(-c2nc(NCCCN(C)C)c3ccccc3n2)cc1	Giardia kill -99
Cc1ccc(Nc2ccc([N+](=O)[O-])nc2[N+](=O)[O-])cc1	Giardia kill -96, TrxR1 inh inconclusive
Cc1ccnc(Sc2ccc([N+](=O)[O-])cc2[N+](=O)[O-])n1	TrxR1 inh 20µM
Cn1c(=O)n(Cc2ccccc2)c2ccccc21	none
CCN(CC)CCCNc1nc(-c2ccccc2)nc2ccccc12	none
Cc1nc([N+](=O)[O-])c(Sc2nc3ccc([N+](=O)[O-])cc3[nH]2)n1Cc1ccccc1	TrxR1 inh 2.5µM
c1ccc2c(c1)ccn2-n1ccc2ccccc21	none (no result: Giardia kill, KAT2A inh, Pin1 inh, GALK inhibitor)
CC1CCN(C(=O)COC(=O)/C=C/c2ccc([N+](=O)[O-])cc2)CC1	none (no result: GALK inhibitor)
Cc1[nH]c2ccccc2c1C1=CC(=O)C=CC1=O	TrxR1 inh 25µM (no result: KAT2A inh, GALK inhibitor)
CCc1nc2sc3c(N4CCCCC4)ncnc3c2c2c1CCCC2	none (no result: Giardia kill, GALK inhibitor)
Cc1ccc(-c2cc(C(=O)Nc3ccccn3)c3ccccc3n2)o1	Pin1 inh inconclusive
CCC12CCCN3CCc4c(n(c5ccccc45)C(O)(C(=O)OC)C1)C32 (stereo not given)	Pin1 inh inconclusive
C=C(C)CC(C)(C)C	none (no result: Giardia kill, TrxR1 substrate, Pin1 inh, GALK inhibitor, TrxR1 inh)
c1ccc(Cn2nnnc2C(c2ccncc2)N2CCOCC2)cc1 (stereo not given)	none
O=C(Nc1ccc(-c2nc3ncccc3o2)cc1)c1ccco1	Pin1 inh inconclusive, TrxR1 inh 40µM
CCS(=O)(=O)c1ncc(Cl)c(C(=O)Nc2ccc(S(=O)(=O)N3CCCC(C)C3)cc2)n1 (stereo not given)	TrxR1 inh 2.5µM
COc1ccc(OC)c(/C=N/NC(=O)c2cc(-c3ccc(C)o3)nc3ccccc23)c1	TrxR1 inh 79µM
Cc1cccc(OCCOc2ccccc2C=C(C#N)C#N)c1	TrxR1 inh 2.8µM
COc1ccccc1-n1cc2c([N+](=O)[O-])cc([N+](=O)[O-])cc2n1	Giardia kill -85, TrxR1 inh inconclusive
Cc1cc(C2C(C#N)=C(N)SC(N)=C2C#N)c(C)s1	Pin1 inh inconclusive, TrxR1 inh 32µM
Cc1ccccc1N/N=C/c1sc(=O)n(Cc2cccc(C(=O)O)c2)c1Cl	Pin1 inh inconclusive, TrxR1 inh 50.1µM
COc1ccc(OC)c(Nc2nc(-c3ccc(C)cc3)nc3ccccc23)c1	KAT2A inh 25µM (no result: Giardia kill, GALK inhibitor)
CC(=O)c1ccc2c(c1)C1C=CCC1C(c1ccc(S(=O)(=O)N3CCOCC3)cc1)N2 (stereo not given)	Pin1 inh inconclusive, TrxR1 inh 50µM
Cc1nc([N+](=O)[O-])c(Br)n1Cc1ccccc1	TrxR1 inh 16µM
Cc1cc(C)c2c(=O)n(CC(=O)NCCCN3CCN(c4ccccc4F)CC3)sc2n1	KAT2A inh inconclusive
Cc1nc([N+](=O)[O-])c(Br)n1CC(=O)c1cccc([N+](=O)[O-])c1	TrxR1 inh 7.1µM
CC(=O)Oc1ccc2c3c(c(=O)oc2c1)CCCC3	none
Clc1ccc(OCCn2c(-c3ccco3)nc3ccccc32)cc1	TrxR1 inh inconclusive

Screens deposited in PubChem BioAssay by National Center for Advancing Translational Sciences (NCATS).
